BAZ2B inh: BAZ2B (human) inhibition; 360,000 tested, 4.4% active; Potency, µM (doses to about 114 µM), for the others: top-dose activity change, negative = inhibition, most hits filed as inhibitors; AID 504333; Q9UIF8; AlphaScreen BAZ2B-H3K14Ac peptide displacement; note: potency is the fitted concentration of half-maximal effect; % is set by controls: 0 for no effect and ±100 for the full control effect; nearly all actives have a fitted effect of over 60% in size
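Multi-concentration screen (max 110 uM) measuring displacement of acetylated histone H3 peptide from BAZ2B by AlphaScreen, using 50 nM protein, 50 nM peptide and 10 ug/mL streptavidin donor plus Ni-chelate acceptor beads.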
Six1-Eya2 blk: Six1/Eya2 interaction inhibition; Q15475+O00167; AlphaScreen GST-Six1/His-Eya2 binding, biochemical; hits give low values; activity change, % (test concentration not listed); 360,000 tested, 0.56% active; AID 651725; in the data active = activity change below about -65%; inconclusive = mostly about -30% to -63%; note: % is set by controls: 0 for no effect and ±100 for the full control effect
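Compounds are tested against tagged Six1 and Eya2 proteins bridged by glutathione donor and nickel acceptor beads; after a one-hour incubation at 37 °C without light, AlphaScreen emission is recorded.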
JMJD2A Tudor inh: blocks the human JMJD2A Tudor domain | O75164 | AlphaScreen JMJD2A-Tudor / H3K4me3 peptide binding | Potency, µM (top dose mostly 114 µM), inactives show at the top dose activity change, negative = inhibition, actives largely listed as inhibitors | 390,000 tested, 4.4% active; note: potency is the fitted concentration of half-maximal effect; % is set by controls: 0 for no effect and ±100 for the full control effect; nearly all actives have a fitted effect of over 50% in size
CtBP-E1A blk: blocks the CtBP interaction with E1A; AlphaScreen GST-E1A/His-CtBP binding, 1536-well; hits give low values; activity change, % (test concentration not listed); 340,000 tested, 0.49% active; AID 651724; in the data active = activity change below about -65%; inconclusive = mostly about -30% to -63%; note: % is set by controls: 0 for no effect and ±100 for the full control effect
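In 5 uL wells, 23 nL compound meets equimolar GST-E1A and His-CtBP (5X stock 125 nM each) for 2 h, 37 °C. Beads (5X, 50 ug/mL) then 1 h, 37 °C, dark.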
G9a inh: G9a (human) methyltransferase inhibition; Q96KQ7; G9a H3K9 monomethylation, AlphaScreen, 2 h; Potency, µM (series often up to 102 µM), for the others: top-dose activity, negative = inhibition, most hits filed as inhibitors; 350,000 tested, 8.8% active; AID 504332; note: potency is the fitted concentration of half-maximal effect; % is set by controls: 0 for no effect and ±100 for the full control effect; nearly all actives have a fitted effect of over 75% in size
Target sequence (Q96KQ7 913-1193 limits assumed): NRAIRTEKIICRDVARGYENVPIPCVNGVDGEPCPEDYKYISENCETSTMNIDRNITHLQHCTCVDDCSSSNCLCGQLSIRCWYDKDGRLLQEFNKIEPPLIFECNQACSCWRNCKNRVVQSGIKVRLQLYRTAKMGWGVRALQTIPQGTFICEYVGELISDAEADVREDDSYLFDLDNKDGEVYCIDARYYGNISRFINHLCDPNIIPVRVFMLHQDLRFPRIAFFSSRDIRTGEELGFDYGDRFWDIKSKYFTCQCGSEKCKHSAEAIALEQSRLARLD
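AlphaScreen detection with an anti-monomethyl H3K9 antibody quantified product after a 2 h room-temperature reaction containing 500 nM biotinylated H3K9 peptide, 20 µM SAM and 20 nM enzyme, which had been preincubated 15 min with compound.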
HP1b chromo inh: inhibitors of HP1-beta chromodomain binding to methylated histone tails; AID 540317; AlphaScreen HP1-beta / biotin-H3K9me3 peptide binding; Potency, µM (series often up to 114 µM), without a hit: top-dose activity change, negative = inhibition, actives largely listed as inhibitors; 390,000 tested, 0.56% active; note: potency is the fitted concentration of half-maximal effect; nearly all actives have a fitted effect of over 70% in size
Target sequence (P83916 whole entry, looked up): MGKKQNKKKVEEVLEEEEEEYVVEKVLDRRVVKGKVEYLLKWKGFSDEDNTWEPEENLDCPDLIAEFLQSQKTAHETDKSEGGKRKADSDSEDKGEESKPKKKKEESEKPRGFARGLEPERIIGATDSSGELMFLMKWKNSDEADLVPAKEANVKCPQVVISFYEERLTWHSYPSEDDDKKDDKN
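AlphaScreen: HP1-beta (50 nM) preformed 30 min with biotin-H3(1-18)K9me3 peptide (50 nM) in PBS pH 7.4, 0.01% Tween-20. Compound added for 30 min at RT, then streptavidin donor/nickel chelate acceptor beads (10 ug/mL) for 30 min.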
Starred values were filed as active, the others as inactive; ? = inconclusive; nt = not tested or not shown; [ ] = another dose, or the depositor's remark. Compounds with a hit are over-represented: about 10% of the library has one in this group of screens. Unless noted, calls come from the whole dose curve; as a rule, active = well fitted inhibition curve with a large enough effect; inconclusive = small, poorly fitted or top-dose-only effect; inactive = no such curve, though single readings can be large or run the other way.

SMILES | BAZ2B inh | Six1-Eya2 blk | JMJD2A Tudor inh | CtBP-E1A blk | G9a inh | HP1b chromo inh
Cc1ccc(C(C(=O)NC2CCCCC2)N(Cc2ccccc2)C(=O)Cc2c[nH]c3ccccc23)o1 (stereo not drawn) | ? | -20.5 | ? | -18.5 | 2.51µM* | 1.2%
COc1cc(/C=C2\SC(=O)N(Cc3ccc(F)cc3)C2=O)cc([N+](=O)[O-])c1O | 8.91µM* | -3.1 | 28.2µM* | -1.1 | nt | 15.8µM*
Cc1ccc(CCNS(=O)(=O)c2cc3c(cc2Cl)NC(=O)CO3)cc1 | -38.3% | -4.1 | -8.5% | -1.4 | nt | 36.0%
O=C(Cn1nc(C(=O)O)c2ccccc2c1=O)NCC1CCCO1 (stereo not drawn) | 3.0% | 7.2 | -4.4% | 0.5 | 70.8µM* | 11.3%
COCCN(C(=O)CSc1nc(-c2ccccc2)cn1N)c1c(N)n(Cc2ccccc2)c(=O)[nH]c1=O | -2.3% | -5.7 | -24.1% | 6.4 | 8.91µM* | 33.2%
CCN(CC(=O)Nc1c(F)cccc1F)C(=O)C1Cc2ccccc2CN1S(=O)(=O)CC (stereo not drawn) | 11.6% | 6.0 | 0.0% | 5.6 | -18.3%[12.7 µM] | 26.2%
C#CCOCCOCCOCCNc1nc(N2CCN(C(=O)CCCCCCCCCCNC(=O)[C@H](CCCCN)n3cc(C[C@@H](C)CC)nn3)CC2)nc(N2CCN(C(=O)CCCCCCCCCCNC(=O)[C@H](CCCCN)n3cc(C[C@@H](C)CC)nn3)CC2)n1 | nt | -2.8 | 50.1µM* | -12.3 | nt | 70.8µM*
NS(=O)(=O)c1ccc(CNC(=S)NC2CC2)cc1 | ? | -1.3 | -7.2% | 0.0 | 28.2µM* | -9.6%
C/C=C(/C)C(=O)Nc1cccc(C2=NOC3(C2)C[C@H](C(N)=O)N(C(=O)c2ccc(Cl)cc2)C3)c1 (stereo partly drawn) | -6.4% | -0.4 | -13.1% | 1.4 | 2.3%[12.7 µM] | 37.9%
O=C(NC(=S)Nc1nc2ccc(F)cc2s1)c1ccco1 | nt | -2.4 | -6.2% | 3.3 | -0.4% | 9.3%
COc1ccc2c(c1)C(=O)N(c1ccccc1C)C(=O)C2(C)C | -0.7% | 9.3 | -13.1% | -2.6 | 4.6% | 10.0%
O=C(CN1C(=O)COc2ccc(S(=O)(=O)N3CCCC3)cc21)N1CCN(c2cccc(C(F)(F)F)c2)CC1 | -6.7% | nt | -20.5% | nt | -1.0%[59 µM] | 26.3%
C#CCOCCOCCOCCNc1nc(N2CCN(C(=O)CCCCCCCCCCNC(=O)[C@H]([C@@H](C)CC)n3cc(CCCCN=C(N)N)nn3)CC2)nc(N2CCN(C(=O)CCCCCCCCCCNC(=O)[C@H](CCCCN)n3cc(C[C@@H](C)CC)nn3)CC2)n1 | 50.1µM* | nt | nt | nt | 16.2%[2.33 µM] | nt
Nc1nn(-c2ccccc2)nc1C(=O)OCc1ccc(Cl)cc1 | 4.7% | nt | 7.8% | nt | 64.3%[59 µM] | 52.0%
CCCCc1c(C)nc2ccccc2c1SCCC(=O)O | ? | 2.9 | -15.6% | nt | 50.1µM* | 19.8%
COC(=O)c1ccc(NS(=O)(=O)c2ccc3c(c2)n(C)c(=O)n3C)cc1 | ? | -12.6 | -23.8% | -0.3 | 1.2% | 7.4%
CC1CC(C)(C)NC(=S)N1CCCC(=O)N1CCN(c2ccccc2F)CC1 (stereo not drawn) | -17.3% | -2.9 | -22.0% | 12.3 | 0.2%[59 µM] | -1.8%
COC(=O)c1sc2nc3c(cc2c1N)COC(C)(C)C3 | -3.0% | 1.9 | 13.7% | 10.0 | 50.1µM* | 41.9%
C=CCN1C(=O)C2(NNc3ccccc3O2)c2ccccc21 (stereo not drawn) | ? | -14.3 | ? | -20.7 | 15.8µM* | -7.4%
CC(C)NC(=S)N=Nc1c(O)[nH]c2ccc([N+](=O)[O-])cc12 | 18.9% | -68.0* | -17.5% | 22.2 | ? | -21.5%
COc1ccc(NC(=O)c2cn(-c3ccccc3)nc2-c2ccncc2)cc1 | -27.5% | -6.3 | -20.1% | -4.5 | -31.4% | 22.4%
COc1cccc(-n2sc3c(c2=S)-c2cc(OC)ccc2NC3(C)C)c1 | 10µM* | -26.7 | 11.2µM* | -7.5 | ? | 5.62µM*
O=C(O)c1ccc(N2C(=O)c3cccc4cccc(c34)C2=O)cc1 | 21.3% | 2.3 | -11.7% | 0.3 | nt | 34.1%
CCNc1nc(-c2sc(NC(=O)C(C)(C)C)nc2C)c(-n2cc(-c3ccccc3)nn2)s1 | nt | -6.1 | nt | -0.1 | nt | nt
Cc1ccc(-c2nn(CC(=O)NC3CCCCC3)c3c2cnc2ccccc23)cc1 | -11.3% | nt | -27.7% | nt | 12.4%[59 µM] | -11.9%
SMILES | BAZ2B inh | Six1-Eya2 blk | JMJD2A Tudor inh | CtBP-E1A blk | G9a inh | HP1b chromo inh
CSCCC1NC2(C(=O)Nc3c(Cl)cccc32)[C@@H]2C(=O)N(C3CCCC3)C(=O)[C@H]12 (stereo partly drawn) | -23.7% | -3.8 | ? | 2.0 | 70.8µM* | 3.8%
Cc1ccc(NS(=O)(=O)c2cccc(C(=O)NN3CCOCC3)c2)cc1 | -14.8% | nt | nt | nt | nt | nt
O=C(COC(=O)c1ccc(S(=O)(=O)N2CCCC2)cc1)Nc1ccccc1 | 10.7% | -4.0 | -12.1% | 2.5 | -3.0%[2.33 µM] | 21.6%
CC(C)CCNC(=O)c1cccc(S(=O)(=O)N2CCc3ccccc32)c1 | -3.4% | 7.9 | -3.4% | 9.7 | -3.8%[59 µM] | 38.9%
Cc1cc(C)nc(/N=c2/ssnc2Cl)c1 | nt | 3.7 | -19.3% | 2.2 | 6.31µM* | -16.4%
CCNc1ncc2ncc(=O)n(C)c2n1 | nt | nt | nt | nt | -1.2%[12.7 µM] | nt
CCOC(=O)c1ccccc1NC(=O)Nc1cc2c(cc1N1CCCCC1)n(C)c(=O)n2C | ? | nt | -16.8% | nt | 6.2%[59 µM] | 22.0%
CCc1ccc2oc(-c3ccc(NC(=O)c4cccc(Cl)c4Cl)cc3)nc2c1 | 1.7% | nt | -14.4% | nt | -17.1%[59 µM] | 27.2%
C[C@@H](NC(=O)/C(C#N)=C/c1ccc(O)c(O)c1)c1ccccc1 | 35.5µM* | -6.9 | 39.8µM* | 0.0 | 2.82µM* | ?
CCOC(=O)CC1=NN(c2ccccc2)C(=O)C1=c1sc(=C2SC(C)=C(C)N2CC)c(=O)n1CC | nt | 5.3 | 11.3% | -6.1 | nt | 15.0%
Cc1ccc(S(=O)(=O)N2CCOCC2)cc1NC(=O)CN1CCN(c2ccc(O)cc2)CC1 | ? | -15.5 | 25.1µM* | 6.9 | ? | ?
CC(C)(Oc1ccc(Cl)cc1)C(=O)Nc1nnc2n1CCS2 | ? | nt | 79.4µM* | nt | 21.0%[59 µM] | 11.1%[57 µM]
c1ccc2c(C[C@@H]3CNCCN3CC3CCCCC3)cccc2c1 | 39.8µM* | -1.1 | ? | -2.4 | 15.6%[2.33 µM] | -2.0%
Cc1cc(OCCN2CC(C)OC(C)C2)ccc1[N+](=O)[O-] (stereo not drawn) | ? | 4.8 | 2.82µM* | 16.7 | 12.6µM* | ?
O=[N+]([O-])c1ccccc1N/N=C/c1cccc(O)c1O | ? | -15.6 | -15.8% | -9.7 | ? | -15.3%
CCOC(=O)c1c(C)c(-c2ccccc2)n(CC(=O)NCCC(C)C)c1C | 9.4% | 3.1 | -19.4% | 2.0 | -3.7%[59 µM] | 28.7%
CCCC(=O)NC(c1ccc(OC)cc1)c1c(O)ccc2ccccc12 (stereo not drawn) | -11.1% | 23.3 | -35.6% | -2.3 | -30.8%[2.33 µM] | -4.7%
Cc1cc(C(=O)c2ccc(C(C)(C)C)cc2)c(NC(=O)CCl)s1 | -31.8% | -4.6 | ? | -4.6 | 31.6µM* | -11.4%
Cc1ccc(S(=O)(=O)N2CCCCC2)cc1C(=O)Nc1ccc(S(=O)(=O)Nc2ncccn2)cc1 | ? | -3.9 | -28.4% | nt | 50.1µM* | 12.4%
Cc1cc(C)n2c(Nc3ccc4c(c3)OCCO4)c(C3CC3)nc2n1 | nt | -3.4 | nt | 1.0 | nt | nt
CCn1c(C)[n+](CC)c2ccc(S(=O)(=O)N(C)C)cc21 | ? | 5.7 | 0.0% | 0.0 | 44.7µM* | 24.2%

Screening data: PubChem, National Center for Advancing Translational Sciences (NCATS)
